# What was measured:
# Assay in all cases: DAPPL (digital affinity profiling via proximity ligation, sequencing); 10 mM Tris-HCl pH 7.5, 50 mM NaCl, 1 mM DTT, 4% glycerol, room temperature, 30 min; GST-TFs on glutathione beads, 16-mer random dsDNA library, 0.1% formaldehyde crosslink after washing; high values mean tight binding
# Conditions in all cases: protein: recombinant; tags: N-terminal GST; dsDNA, one strand shown
# FLI1 = target: T1, FLI1 (Homo sapiens, UniProt Q01543 1-452)
# T1 sequence: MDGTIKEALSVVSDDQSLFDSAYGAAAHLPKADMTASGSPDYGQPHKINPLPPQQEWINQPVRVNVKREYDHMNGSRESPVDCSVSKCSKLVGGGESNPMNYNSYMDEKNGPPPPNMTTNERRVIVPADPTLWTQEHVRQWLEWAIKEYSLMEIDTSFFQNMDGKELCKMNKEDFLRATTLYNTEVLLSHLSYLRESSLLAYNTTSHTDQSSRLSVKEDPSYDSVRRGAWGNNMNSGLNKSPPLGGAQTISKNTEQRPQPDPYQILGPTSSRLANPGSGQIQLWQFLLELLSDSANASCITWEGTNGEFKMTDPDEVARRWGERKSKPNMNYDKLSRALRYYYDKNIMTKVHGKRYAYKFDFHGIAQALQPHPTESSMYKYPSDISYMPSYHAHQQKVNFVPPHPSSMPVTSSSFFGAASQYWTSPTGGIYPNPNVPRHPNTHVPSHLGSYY
# Method in brief: (§1)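 Each value of binding signal is a hexamer's read frequency for a factor divided by the same hexamer's frequency in the tag-only sample. Barcoded, bead-captured GST fusions of human transcription factors made in yeast were pooled with that sample and incubated with 200 nmole of a random double-stranded 16-mer DNA library in Tris/NaCl/DTT/glycerol buffer at room temperature for 30 min. Washing, 0.1% formaldehyde crosslinking, proximity ligation, PCR and Illumina NextSeq500 sequencing followed.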
# ELK1 = target: T2, ELK1 (Homo sapiens, UniProt P19419 1-428)
# T2 sequence: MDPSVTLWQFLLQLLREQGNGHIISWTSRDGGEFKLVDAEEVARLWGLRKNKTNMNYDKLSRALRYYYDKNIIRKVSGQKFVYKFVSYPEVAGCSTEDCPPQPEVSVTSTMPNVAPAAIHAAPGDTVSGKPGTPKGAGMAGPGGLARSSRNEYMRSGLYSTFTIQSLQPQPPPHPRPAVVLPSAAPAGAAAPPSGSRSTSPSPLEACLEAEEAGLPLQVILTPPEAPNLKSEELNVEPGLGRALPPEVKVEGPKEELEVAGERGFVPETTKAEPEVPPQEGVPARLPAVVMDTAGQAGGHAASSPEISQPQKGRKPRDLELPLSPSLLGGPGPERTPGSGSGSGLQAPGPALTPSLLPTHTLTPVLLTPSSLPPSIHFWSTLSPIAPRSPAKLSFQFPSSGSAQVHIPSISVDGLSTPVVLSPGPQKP
# Method in brief: as §1
# GABPA = target: T3, GABPA (Homo sapiens, UniProt Q06546 1-454)
# T3 sequence: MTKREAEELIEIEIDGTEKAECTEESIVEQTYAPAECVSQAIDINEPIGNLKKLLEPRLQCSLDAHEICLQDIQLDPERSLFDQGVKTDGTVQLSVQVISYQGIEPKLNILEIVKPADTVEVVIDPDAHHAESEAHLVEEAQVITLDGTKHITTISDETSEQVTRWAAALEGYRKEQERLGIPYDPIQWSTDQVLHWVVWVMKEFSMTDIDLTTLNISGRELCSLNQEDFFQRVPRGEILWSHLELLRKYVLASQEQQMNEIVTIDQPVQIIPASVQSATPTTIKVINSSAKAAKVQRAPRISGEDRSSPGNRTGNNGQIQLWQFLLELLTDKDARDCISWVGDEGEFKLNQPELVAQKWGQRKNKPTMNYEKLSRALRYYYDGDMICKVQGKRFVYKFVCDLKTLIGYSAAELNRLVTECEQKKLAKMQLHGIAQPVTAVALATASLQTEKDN
# Method in brief: as §1
# ERG = target: T4, ERG (Homo sapiens, UniProt P11308 1-479)
# T4 sequence: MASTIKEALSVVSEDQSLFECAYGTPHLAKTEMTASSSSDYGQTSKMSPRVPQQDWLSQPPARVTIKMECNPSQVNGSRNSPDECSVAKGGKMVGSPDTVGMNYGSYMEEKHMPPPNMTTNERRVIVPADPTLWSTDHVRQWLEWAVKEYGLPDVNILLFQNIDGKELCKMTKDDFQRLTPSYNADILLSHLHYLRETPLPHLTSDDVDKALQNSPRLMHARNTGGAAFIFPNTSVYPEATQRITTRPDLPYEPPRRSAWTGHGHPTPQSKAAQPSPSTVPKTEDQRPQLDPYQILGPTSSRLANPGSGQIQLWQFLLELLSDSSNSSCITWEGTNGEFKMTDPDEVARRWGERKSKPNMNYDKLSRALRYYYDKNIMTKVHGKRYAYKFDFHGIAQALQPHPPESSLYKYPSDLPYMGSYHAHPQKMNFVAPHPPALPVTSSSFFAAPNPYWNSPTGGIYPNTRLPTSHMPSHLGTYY
# Method in brief: as §1
# ELF1 = ELF1 (Homo sapiens, UniProt P32519 1-619)
# Chain of ELF1 (P32519 whole entry): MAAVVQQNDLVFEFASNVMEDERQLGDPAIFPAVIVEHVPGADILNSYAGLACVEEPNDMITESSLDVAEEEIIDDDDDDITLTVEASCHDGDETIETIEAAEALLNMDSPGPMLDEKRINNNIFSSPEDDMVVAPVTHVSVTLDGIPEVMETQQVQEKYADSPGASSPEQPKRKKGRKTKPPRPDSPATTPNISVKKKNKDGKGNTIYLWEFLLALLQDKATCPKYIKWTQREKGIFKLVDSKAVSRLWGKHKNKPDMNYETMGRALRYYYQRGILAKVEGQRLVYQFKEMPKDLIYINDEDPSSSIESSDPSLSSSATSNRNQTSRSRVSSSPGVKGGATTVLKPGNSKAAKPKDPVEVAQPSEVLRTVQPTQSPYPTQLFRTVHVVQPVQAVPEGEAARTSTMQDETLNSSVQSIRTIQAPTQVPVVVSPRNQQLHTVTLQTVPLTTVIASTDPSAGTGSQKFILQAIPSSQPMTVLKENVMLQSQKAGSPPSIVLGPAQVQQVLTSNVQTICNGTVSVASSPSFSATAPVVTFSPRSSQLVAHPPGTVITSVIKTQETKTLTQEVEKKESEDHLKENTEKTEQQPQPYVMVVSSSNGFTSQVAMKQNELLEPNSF
# Method in brief: as §1
# EHF = target: T5, EHF (Homo sapiens, UniProt Q9NZC4 1-300)
# T5 sequence: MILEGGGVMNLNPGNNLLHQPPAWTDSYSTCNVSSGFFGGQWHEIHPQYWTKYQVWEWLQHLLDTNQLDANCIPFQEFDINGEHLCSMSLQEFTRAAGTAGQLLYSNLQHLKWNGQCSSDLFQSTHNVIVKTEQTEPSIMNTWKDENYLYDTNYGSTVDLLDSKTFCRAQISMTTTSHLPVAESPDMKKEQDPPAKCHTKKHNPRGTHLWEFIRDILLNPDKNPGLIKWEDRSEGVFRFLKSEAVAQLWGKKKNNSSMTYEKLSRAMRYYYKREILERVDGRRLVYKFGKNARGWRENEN
# Method in brief: as §1
# SPI1 = SPI1 (Homo sapiens, UniProt P17947 1-270)
# Method in brief: as §1
# SPIB = SPIB (Homo sapiens, UniProt Q01892 1-262)
# Chain of SPIB (Q01892 whole entry): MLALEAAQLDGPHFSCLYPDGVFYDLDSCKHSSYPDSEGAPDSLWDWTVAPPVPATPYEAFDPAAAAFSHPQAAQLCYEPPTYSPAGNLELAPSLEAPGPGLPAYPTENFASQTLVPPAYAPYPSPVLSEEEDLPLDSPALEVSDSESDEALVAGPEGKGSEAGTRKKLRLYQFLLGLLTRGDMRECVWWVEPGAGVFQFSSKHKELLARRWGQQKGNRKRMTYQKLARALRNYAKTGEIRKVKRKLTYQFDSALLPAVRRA
# Method in brief: as §1
# ELK3 = target: T6, ELK3 (Homo sapiens, UniProt P41970 1-407)
# T6 sequence: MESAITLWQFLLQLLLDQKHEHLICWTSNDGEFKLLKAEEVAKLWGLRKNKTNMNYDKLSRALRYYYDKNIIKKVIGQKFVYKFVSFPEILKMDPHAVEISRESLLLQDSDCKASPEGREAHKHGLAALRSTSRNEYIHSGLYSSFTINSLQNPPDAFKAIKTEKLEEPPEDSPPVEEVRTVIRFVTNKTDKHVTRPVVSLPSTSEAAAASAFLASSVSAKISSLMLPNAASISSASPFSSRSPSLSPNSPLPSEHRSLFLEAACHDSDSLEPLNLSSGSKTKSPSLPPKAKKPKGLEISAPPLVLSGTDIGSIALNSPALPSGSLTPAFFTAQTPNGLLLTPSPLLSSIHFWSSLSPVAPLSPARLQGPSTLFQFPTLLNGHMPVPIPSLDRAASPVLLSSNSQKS
# Method in brief: as §1
# FEV = target: T7, FEV (Homo sapiens, UniProt Q99581 1-238)
# T7 sequence: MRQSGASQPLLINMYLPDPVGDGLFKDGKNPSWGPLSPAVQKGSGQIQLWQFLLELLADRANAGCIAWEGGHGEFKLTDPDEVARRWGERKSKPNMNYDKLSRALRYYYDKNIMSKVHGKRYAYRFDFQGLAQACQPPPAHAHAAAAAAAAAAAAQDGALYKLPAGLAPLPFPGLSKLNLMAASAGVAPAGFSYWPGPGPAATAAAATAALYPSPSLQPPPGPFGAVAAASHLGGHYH
# Method in brief: as §1
# ETV5 = ETV5 (Homo sapiens, UniProt P41161 1-510)
# Chain of ETV5 (P41161 whole entry): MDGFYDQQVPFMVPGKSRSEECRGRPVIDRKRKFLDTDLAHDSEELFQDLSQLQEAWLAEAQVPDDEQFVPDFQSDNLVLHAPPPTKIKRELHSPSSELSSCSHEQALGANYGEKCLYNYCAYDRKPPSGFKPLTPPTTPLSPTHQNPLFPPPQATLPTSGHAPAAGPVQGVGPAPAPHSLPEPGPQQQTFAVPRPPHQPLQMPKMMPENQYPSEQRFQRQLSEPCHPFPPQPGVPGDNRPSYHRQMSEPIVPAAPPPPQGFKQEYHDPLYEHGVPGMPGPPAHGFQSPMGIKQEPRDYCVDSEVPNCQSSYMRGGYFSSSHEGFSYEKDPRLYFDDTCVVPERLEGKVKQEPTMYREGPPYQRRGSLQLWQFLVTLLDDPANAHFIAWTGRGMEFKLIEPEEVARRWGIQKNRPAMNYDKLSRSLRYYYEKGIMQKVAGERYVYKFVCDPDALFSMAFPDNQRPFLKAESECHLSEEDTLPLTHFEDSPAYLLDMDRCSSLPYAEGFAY
# Method in brief: as §1
# SPIC = target: T8, SPIC (Homo sapiens, UniProt Q8N5J4 1-248)
# T8 sequence: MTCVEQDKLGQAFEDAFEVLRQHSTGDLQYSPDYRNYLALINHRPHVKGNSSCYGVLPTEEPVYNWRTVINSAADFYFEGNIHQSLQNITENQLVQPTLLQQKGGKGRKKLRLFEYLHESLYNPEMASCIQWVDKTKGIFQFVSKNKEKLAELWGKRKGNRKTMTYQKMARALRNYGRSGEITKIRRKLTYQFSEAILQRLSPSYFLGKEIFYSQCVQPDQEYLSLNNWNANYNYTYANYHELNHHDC
# Method in brief: as §1
# ELF4 = ELF4 (Homo sapiens, UniProt Q99607 1-663)
# Chain of ELF4 (Q99607 whole entry): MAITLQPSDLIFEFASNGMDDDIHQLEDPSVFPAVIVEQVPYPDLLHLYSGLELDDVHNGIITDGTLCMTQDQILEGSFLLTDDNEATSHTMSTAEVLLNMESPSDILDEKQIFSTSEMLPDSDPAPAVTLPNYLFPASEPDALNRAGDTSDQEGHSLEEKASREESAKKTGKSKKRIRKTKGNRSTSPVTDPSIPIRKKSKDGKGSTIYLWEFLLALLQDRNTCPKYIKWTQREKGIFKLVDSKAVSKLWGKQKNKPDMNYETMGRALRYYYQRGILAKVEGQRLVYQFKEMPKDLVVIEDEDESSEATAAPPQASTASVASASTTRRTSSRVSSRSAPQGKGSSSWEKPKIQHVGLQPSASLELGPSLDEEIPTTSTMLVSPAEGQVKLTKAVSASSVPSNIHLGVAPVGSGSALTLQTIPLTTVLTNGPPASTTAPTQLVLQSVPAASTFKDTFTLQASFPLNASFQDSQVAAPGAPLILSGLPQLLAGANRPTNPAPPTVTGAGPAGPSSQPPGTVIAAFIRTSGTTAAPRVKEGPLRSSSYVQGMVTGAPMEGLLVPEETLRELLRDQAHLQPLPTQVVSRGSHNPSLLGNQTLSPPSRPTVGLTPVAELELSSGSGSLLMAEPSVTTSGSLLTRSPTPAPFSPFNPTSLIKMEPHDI
# Method in brief: as §1
# ELK4 = target: T9, ELK4 (Homo sapiens, UniProt P28324-2 1-405)
# T9 sequence: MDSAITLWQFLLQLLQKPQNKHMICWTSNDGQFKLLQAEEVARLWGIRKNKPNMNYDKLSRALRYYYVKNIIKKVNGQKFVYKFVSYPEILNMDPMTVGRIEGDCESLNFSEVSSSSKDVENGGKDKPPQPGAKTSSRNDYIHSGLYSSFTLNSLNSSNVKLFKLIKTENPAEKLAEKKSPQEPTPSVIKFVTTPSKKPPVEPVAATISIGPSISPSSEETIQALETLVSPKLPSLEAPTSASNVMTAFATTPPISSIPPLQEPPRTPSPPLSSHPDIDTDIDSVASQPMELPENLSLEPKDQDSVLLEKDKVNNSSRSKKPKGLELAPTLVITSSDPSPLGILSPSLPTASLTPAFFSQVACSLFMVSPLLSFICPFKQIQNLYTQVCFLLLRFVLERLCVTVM
# Method in brief: as §1
# ELF3 = target: T10, ELF3 (Homo sapiens, UniProt P78545 1-371)
# T10 sequence: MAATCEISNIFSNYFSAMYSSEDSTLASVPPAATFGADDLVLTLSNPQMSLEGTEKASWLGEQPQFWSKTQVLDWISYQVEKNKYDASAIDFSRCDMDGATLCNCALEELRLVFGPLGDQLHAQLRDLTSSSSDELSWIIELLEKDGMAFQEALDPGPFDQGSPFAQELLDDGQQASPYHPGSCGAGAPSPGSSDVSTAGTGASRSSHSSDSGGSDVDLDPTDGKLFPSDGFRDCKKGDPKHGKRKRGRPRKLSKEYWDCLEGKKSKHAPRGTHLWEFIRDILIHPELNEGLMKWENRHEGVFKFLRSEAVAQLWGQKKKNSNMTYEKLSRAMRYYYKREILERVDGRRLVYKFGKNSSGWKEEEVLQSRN
# Method in brief: as §1
# ETV1 = ETV1 (Homo sapiens, UniProt P50549 1-477)
# Chain of ETV1 (P50549 whole entry): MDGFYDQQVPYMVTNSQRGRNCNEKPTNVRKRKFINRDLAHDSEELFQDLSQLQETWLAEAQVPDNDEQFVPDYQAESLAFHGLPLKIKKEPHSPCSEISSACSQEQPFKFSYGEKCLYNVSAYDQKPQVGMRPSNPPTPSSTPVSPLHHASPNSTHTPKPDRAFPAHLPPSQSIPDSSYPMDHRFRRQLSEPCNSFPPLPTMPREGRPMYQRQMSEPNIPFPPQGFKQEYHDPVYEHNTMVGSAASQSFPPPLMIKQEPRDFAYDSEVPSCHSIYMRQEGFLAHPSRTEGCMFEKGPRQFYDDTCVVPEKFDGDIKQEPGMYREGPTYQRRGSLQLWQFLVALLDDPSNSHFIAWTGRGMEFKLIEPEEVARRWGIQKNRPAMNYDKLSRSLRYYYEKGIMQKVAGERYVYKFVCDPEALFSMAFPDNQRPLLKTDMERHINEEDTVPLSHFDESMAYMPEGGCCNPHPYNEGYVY
# Method in brief: as §1
# ETV2 = target: T11, ETV2 (Homo sapiens, UniProt O00321 1-342)
# T11 sequence: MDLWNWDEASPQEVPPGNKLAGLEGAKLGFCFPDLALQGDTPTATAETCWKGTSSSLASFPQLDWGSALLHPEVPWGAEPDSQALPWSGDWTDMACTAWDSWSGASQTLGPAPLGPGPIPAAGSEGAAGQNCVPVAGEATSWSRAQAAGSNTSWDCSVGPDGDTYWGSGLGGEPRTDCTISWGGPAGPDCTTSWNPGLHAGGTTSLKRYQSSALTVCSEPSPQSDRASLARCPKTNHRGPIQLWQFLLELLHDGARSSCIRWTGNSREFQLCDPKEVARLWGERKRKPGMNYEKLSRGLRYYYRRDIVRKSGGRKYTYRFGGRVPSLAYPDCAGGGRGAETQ
# Method in brief: as §1
Sequence,binding signal (FLI1),binding signal (ELK1),binding signal (GABPA),binding signal (ERG),binding signal (ELF1),binding signal (EHF),binding signal (SPI1),binding signal (SPIB),binding signal (ELK3),binding signal (FEV),binding signal (ETV5),binding signal (SPIC),binding signal (ELF4),binding signal (ELK4),binding signal (ELF3),binding signal (ETV1),binding signal (ETV2)
AAGTTG,"1.09 fold enrichment (6-mer frequency, TF over GST control)","1.07 fold enrichment (6-mer frequency, TF over GST control)","1.1 fold enrichment (6-mer frequency, TF over GST control)","1.08 fold enrichment (6-mer frequency, TF over GST control)","1.08 fold enrichment (6-mer frequency, TF over GST control)","1.14 fold enrichment (6-mer frequency, TF over GST control)","1.13 fold enrichment (6-mer frequency, TF over GST control)","1.1 fold enrichment (6-mer frequency, TF over GST control)","1.11 fold enrichment (6-mer frequency, TF over GST control)","1.05 fold enrichment (6-mer frequency, TF over GST control)","1.16 fold enrichment (6-mer frequency, TF over GST control)","1.08 fold enrichment (6-mer frequency, TF over GST control)","1.14 fold enrichment (6-mer frequency, TF over GST control)","1.12 fold enrichment (6-mer frequency, TF over GST control)","1.12 fold enrichment (6-mer frequency, TF over GST control)","1.02 fold enrichment (6-mer frequency, TF over GST control)",–
ACGCAC,"1.06 fold enrichment (6-mer frequency, TF over GST control)","1.09 fold enrichment (6-mer frequency, TF over GST control)","1.04 fold enrichment (6-mer frequency, TF over GST control)","1.02 fold enrichment (6-mer frequency, TF over GST control)","1.06 fold enrichment (6-mer frequency, TF over GST control)","1.03 fold enrichment (6-mer frequency, TF over GST control)","1.03 fold enrichment (6-mer frequency, TF over GST control)","1.07 fold enrichment (6-mer frequency, TF over GST control)","1.09 fold enrichment (6-mer frequency, TF over GST control)","1.05 fold enrichment (6-mer frequency, TF over GST control)","1.09 fold enrichment (6-mer frequency, TF over GST control)","1.01 fold enrichment (6-mer frequency, TF over GST control)","1.05 fold enrichment (6-mer frequency, TF over GST control)","1.06 fold enrichment (6-mer frequency, TF over GST control)",–,"1.1 fold enrichment (6-mer frequency, TF over GST control)","1.22 fold enrichment (6-mer frequency, TF over GST control)"
ATGTCA,"1.14 fold enrichment (6-mer frequency, TF over GST control)","1.1 fold enrichment (6-mer frequency, TF over GST control)","1.14 fold enrichment (6-mer frequency, TF over GST control)","1.17 fold enrichment (6-mer frequency, TF over GST control)","1.16 fold enrichment (6-mer frequency, TF over GST control)","1.15 fold enrichment (6-mer frequency, TF over GST control)","1.08 fold enrichment (6-mer frequency, TF over GST control)","1.19 fold enrichment (6-mer frequency, TF over GST control)","1.02 fold enrichment (6-mer frequency, TF over GST control)","1.03 fold enrichment (6-mer frequency, TF over GST control)","1.08 fold enrichment (6-mer frequency, TF over GST control)","1.21 fold enrichment (6-mer frequency, TF over GST control)","1.19 fold enrichment (6-mer frequency, TF over GST control)","1.14 fold enrichment (6-mer frequency, TF over GST control)","1.28 fold enrichment (6-mer frequency, TF over GST control)","1.11 fold enrichment (6-mer frequency, TF over GST control)",–

# Reference: article PMC7862700, “An all-to-all approach to the identification of sequence-specific readers for epigenetic DNA modifications on cytosine”
